Legend:
[1] = test system: Human papillomavirus type 1a protein E7 (residues 44-93); assay: HPV1a E7 fragment binders on microarrays, primary screen, biochemical, small-molecule microarray, residues 44-93, 635 nm fluorescence (AID 1108); conditions: small-molecule microarray binding, fluorescence 635 nm; higher = more signal;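 further: E7 fragment applied at 1 µg/mL in TBST for 1 h at 4 C; score combines spot fluorescence with its signal to noise ratio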
[2] = modulators of HCV replicon luciferase signal, primary screen, HCV replication inhibitor project, Huh7 cells, luciferase reporter (AID 1109); conditions: 48 h, higher = more signal;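 further: huh7 hepatoma cells harbouring a luciferase neomycin HCV replicon reporter; luciferase luminescence as measure of HCV replicon replication; test concentration not given here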
[3] = biological target: Left-right determination factor 2 (Homo sapiens) (UniProt O00292); assay: LEFTY2 binders on small-molecule microarrays, primary screen, biochemical, small-molecule microarray, 635 nm fluorescence scan (AID 1110); conditions: LEFTY2 binding, higher = more signal
[4] = biological target: Calmodulin-1 (Homo sapiens) (UniProt P0DP23); assay: CALM1 binders on microarrays, EGTA buffer, profiling panel, biochemical, small-molecule microarray, Cy5-labelled CALM1 (AID 1111); conditions: Cy5-CALM1 binding fluorescence, higher = more signal;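 further: labelled calmodulin applied in Tris saline Tween buffer holding calcium plus EGTA and DTT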
[5] = biological target: Calmodulin-1 (Homo sapiens) (UniProt P0DP23); assay: calcium-bound CALM1 binders on microarrays, profiling panel, artefact control for SMM control-protein annotation, biochemical, small-molecule microarray, Cy5-labelled CALM1, plus calcium (AID 1112); conditions: Cy5-CALM1 binding fluorescence, higher = more signal;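 further: score merges spot fluorescence with signal to noise from triplicate slides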
[6] = small-molecule microarray binders of probe aWnt5a, primary screen, biochemical, biotinylated probe, 635/667 nm fluorescence (AID 1113); conditions: higher = more signal;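 further: score merges 667 nm fluorescence intensity with signal-to-noise per printed feature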
[7] = small-molecule microarray binders of probe aShh, primary screen, biochemical, biotinylated probe, 635/667 nm fluorescence (AID 1114); conditions: higher = more signal;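 further: probe is biotin-labelled aShh protein from a stem cell growth factor screen; measures binding of labelled protein to compounds printed on the slide; score merges feature fluorescence at 667 nm with signal-to-noise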
[8] = small-molecule microarray binders of probe aNog, primary screen, biochemical, biotinylated probe, 635/667 nm fluorescence (AID 1115); conditions: higher = more signal;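 further: probe is biotinylated aNog protein used at 0.15 µg/mL for 1 h at 4 C; z-score combines 667 nm fluorescence of each spot with its signal to noise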
[9] = biological target: Torsin-1A-interacting protein 1 (Homo sapiens) (UniProt Q5JTV8); assay: LAP1 binders from COS7 cell lysate, primary screen, small-molecule microarray, 635/667 nm fluorescence (AID 1116); conditions: COS7-hLAP1 lysate binding, 635 nm fluorescence, higher = more signal
[10] = biological target: Alpha-bungarotoxin (Bungarus multicinctus) (UniProt P60615); assay: alpha-bungarotoxin binders on microarray, profiling panel, artefact control for SMM control protein annotation, biochemical, small-molecule microarray, Alexa647 label, 635/667 nm fluorescence (AID 1117); conditions: alpha-BTX-A647 binding fluorescence, higher = more signal
Sequence of Alpha-bungarotoxin (Bungarus multicinctus) (P60615 whole entry, looked up): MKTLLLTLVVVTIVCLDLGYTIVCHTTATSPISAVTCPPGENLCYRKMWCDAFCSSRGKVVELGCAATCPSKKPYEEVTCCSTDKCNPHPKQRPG

Sequence of Left-right determination factor 2 (Homo sapiens) (O00292 whole entry, looked up): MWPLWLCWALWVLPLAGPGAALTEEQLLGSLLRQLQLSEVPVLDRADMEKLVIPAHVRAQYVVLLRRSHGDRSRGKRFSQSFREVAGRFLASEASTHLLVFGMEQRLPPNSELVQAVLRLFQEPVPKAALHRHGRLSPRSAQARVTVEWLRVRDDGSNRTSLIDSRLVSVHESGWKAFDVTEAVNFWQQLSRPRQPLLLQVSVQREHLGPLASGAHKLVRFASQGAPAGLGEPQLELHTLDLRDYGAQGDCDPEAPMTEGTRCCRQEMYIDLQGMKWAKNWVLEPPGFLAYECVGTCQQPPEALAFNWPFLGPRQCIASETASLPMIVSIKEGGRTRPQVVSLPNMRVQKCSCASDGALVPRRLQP
Sequence of Torsin-1A-interacting protein 1 (Homo sapiens) (Q5JTV8 whole entry, looked up): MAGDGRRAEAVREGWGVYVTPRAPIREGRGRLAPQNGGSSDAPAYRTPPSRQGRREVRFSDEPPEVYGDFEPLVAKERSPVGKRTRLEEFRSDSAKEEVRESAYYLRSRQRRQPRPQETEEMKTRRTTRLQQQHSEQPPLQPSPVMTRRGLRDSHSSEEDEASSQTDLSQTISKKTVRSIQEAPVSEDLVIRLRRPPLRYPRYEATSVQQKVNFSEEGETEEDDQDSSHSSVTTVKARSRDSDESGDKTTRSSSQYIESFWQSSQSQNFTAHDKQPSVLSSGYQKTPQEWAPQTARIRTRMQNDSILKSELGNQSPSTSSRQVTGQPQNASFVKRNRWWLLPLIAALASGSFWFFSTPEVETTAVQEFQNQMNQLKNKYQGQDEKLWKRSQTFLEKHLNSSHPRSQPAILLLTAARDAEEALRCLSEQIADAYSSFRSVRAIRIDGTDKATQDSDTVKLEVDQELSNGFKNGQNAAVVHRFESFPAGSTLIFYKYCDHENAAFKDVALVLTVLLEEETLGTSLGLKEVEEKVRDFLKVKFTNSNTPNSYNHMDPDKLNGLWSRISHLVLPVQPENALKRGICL

Structure (SMILES) | composite z-score [1] | z-score [2] | composite z-score [3] | composite z-score [4] | composite z-score [5] | composite z-score [6] | composite z-score [7] | composite z-score [8] | composite z-score [9] | composite z-score [10]
C[C@H]1ON(c2ccccc2)[C@@H](c2ccccc2)[C@@H]1C(=O)N1C(=O)OC[C@@H]1c1ccccc1 | 0.184 | -0.432 | 0.521 | -0.238 | -0.162 | -0.134 | -0.251 | -0.0855 | 0.357 | -0.1
O=C1OCCC=C[C@H]2OC34C=CCN(Cn5nnc6ccccc65)C(=O)[C@H]3N(CCCCCO)C(=O)[C@@H]4C12 (stereo not given in full) | -0.473 | 0.204 | -0.511 | -0.212 | 0.106 | -0.101 | -0.0769 | 0.0599 | -1.1 | -1.09
CC(C)CNC(=O)[C@@]1(C)c2ccccc2C(=O)N(Cc2ccccc2)[C@H]1c1ccc(CO)cc1 | -0.205 | 0.0768 | -1.55 | -1.21 | 0.431 | -0.192 | -0.0735 | -0.327 | 0.055 | -0.905
CO[C@H]1O[C@H](CO)[C@@H](OC(=O)Nc2cccc(F)c2)[C@H](OC(=O)Nc2ccc3c(c2)OCO3)[C@H]1OC(=O)Nc1ccc2c(c1)OCO2 | 1.12 | -1.37 | 0.0115 | 0.67 | -0.957 | -0.0735 | 0.0469 | 0.201 | 3.02 | 0.972
CCOC(=O)C[C@H]1[C@H](OC(=O)c2ccc(C(=O)c3ccccc3)cc2)[C@@H](NC(=O)C2CCCCC2)c2cc(OCCCO)ccc2N1C(=O)Cc1ccc(OC)cc1 | 0.773 | -1.96 | 0.0258 | 1.13 | 0.304 | -0.0907 | -0.0769 | -0.0597 | 0.602 | 0.237
C=C[C@H](C)[C@H](OC(=O)Nc1ccc(SC)cc1)c1ccc(O)c2ccccc12 | -1.97 | -0.766 | -0.256 | -0.413 | 0.273 | -0.325 | 0.0952 | -0.383 | -0.0193 | -0.385
CC(C)NC(=O)[C@@H]1c2ccccc2C(=O)N(Cc2cc(C(F)(F)F)cc(C(F)(F)F)c2)[C@H]1c1ccc(CO)cc1 | 0.376 | -0.153 | 0.147 | 0.876 | 0.221 | -0.176 | -0.0793 | 0.735 | 0.724 | 0.594
CN(C)C(=O)[C@@]1(CCS(=O)(=O)c2ccccc2)N=C(c2ccc(OCCCO)cc2)O[C@H]1c1ccccc1CN=[N+]=[N-] | 1.42 | -1.28 | 0.446 | 1.42 | -0.335 | 0.063 | 0.108 | -0.274 | 1.09 | 1.06
O=C(O)[C@@]1(Cc2ccccc2)COC(c2ccc(OCCCO)cc2)=N1 | 0.0262 | 0.923 | -0.714 | -0.106 | 0.0951 | -0.217 | 0.214 | 0.0254 | 0.28 | -0.47
COC(=O)[C@@]1(Cc2ccccc2)[C@H]2c3cc(C(=O)N4CCCC4)n(Cc4ccc(OC(F)(F)F)cc4)c3C[C@H]2CN1C(=O)c1ccccc1 | 1.41 | -1.95 | -0.782 | 2.31 | 1.41 | 0.583 | 1.12 | 1.69 | 0.867 | 1.35
O=C1CSC(c2cccc([N+](=O)[O-])c2)N1c1ccccc1 (stereo not given) | 0.551 | -1.16 | 0.688 | 0.331 | -0.071 | -0.135 | -0.221 | -0.073 | 0.273 | 0.163
COc1ccc(C(=O)Nc2ccc(CN3C(=O)[C@]4(O[C@H](CCn5cc([C@H](O)c6ccccc6)nn5)[C@@H]([Si](C)(C)c5ccc(OC)cc5)[C@@H]4C)c4ccccc43)cc2)cc1 | 0.237 | -4.97 | -0.48 | -0.0217 | 0.187 | 0.158 | -0.453 | 0.0771 | 0.706 | 1.14
C=C(COC)/C(=C/C[C@@H](OC(=O)c1ccncc1)c1cccc(OCCO)c1)c1cc(C(=O)OC)ccc1OC | 0.755 | -4.4 | 0.872 | -0.134 | -0.698 | 0.115 | 0.0048 | -0.483 | 0.567 | 0.243
C=C(/C(=C/C[C@@H](OC(=O)c1ccncc1)c1cccc(OCCO)c1)c1cc(C(=O)OC)ccc1OC)C(C)C | 0.903 | -2.94 | 0.521 | 0.0576 | -0.412 | -0.101 | 0.131 | 0.0051 | 1.11 | 0.462
CC(C)(C)OC(=O)CC[C@]1(C(=O)N2CCCCC2)N=C(c2ccc(OCCCO)cc2)O[C@H]1c1ccccc1CN=[N+]=[N-] | 0.804 | -2.03 | 0.888 | 0.958 | 0.566 | 0.0044 | 0.439 | 0.659 | 2.52 | 0.12
C[C@H]1NC(=O)C([C@@H](C)OCc2ccccc2)NC(=O)[C@@]23C(=O)N[C@@H](Cc4ccccc4)C2[C@H](C)[C@@]2(C)O[C@H]2C3/C=C/CC/C=C/CNC1=O (stereo not given in full) | -0.165 | -0.631 | 0.416 | -0.377 | -0.377 | 0.0919 | 0.0815 | -0.37 | 0.26 | 0.421
CC1CC/C=C\[C@H]2OC34C=CCN(c5ccc(Cl)cc5)C(=O)[C@H]3N(C(CO)C(C)C)C(=O)[C@]4(C)C2C(=O)O1 (stereo not given in full) | -0.806 | -0.392 | -1.22 | -0.505 | 0.0376 | -0.152 | -0.154 | -0.679 | 0.184 | -0.59

Structure (SMILES) | composite z-score [1] | z-score [2] | composite z-score [3] | composite z-score [4] | composite z-score [5] | composite z-score [6] | composite z-score [7] | composite z-score [8] | composite z-score [9] | composite z-score [10]
CCCC=C(CCC)[C@@H](NS(=O)(=O)c1cccc2cccnc12)c1ccc(C(=O)OC)cc1 | 0.591 | 0.347 | 0.804 | 0.156 | -0.2 | 1.77 | 0.0093 | 3.92 | 0.354 | -0.0527
CCC[C@@H]1C[C@@]1(CCC)[C@@H](NC(=O)c1ccco1)c1ccc(Cl)cc1 | -1.06 | -0.49 | -0.936 | -0.177 | 0.0344 | -0.252 | 0.254 | 0.756 | -0.678 | -0.0776
COC(=O)[C@@]1(Cc2ccc(F)cc2)[C@@H]2[C@@H](CC(=O)[C@H]2CC(=O)C(=O)N2CCCC2)CN1C(=O)c1ccccc1 | 1.43 | -2.01 | -0.412 | 2.17 | 1.01 | 0.135 | 0.338 | 2.34 | 0.739 | 1.03
COCCCNC(=O)[C@@]1(Cc2ccccc2N=[N+]=[N-])N=C(c2ccc(OCCCO)cc2)O[C@H]1c1ccccc1CN=[N+]=[N-] | 1.44 | -2.86 | 0.0627 | 0.941 | 0.0507 | 0.0676 | 0.551 | 1.47 | 1.54 | 1.71
O=C1N(CCS(=O)(=O)c2ccccc2)Cc2ccccc2C[C@@]12COC(c1ccc(OCCCO)cc1)=N2 | 1.08 | -2.31 | 0.906 | 0.303 | 0.87 | 0.0561 | -0.0858 | 0.618 | 1.56 | 2.33
C=C(COC)C(=O)CC[C@H](OC(=O)c1ccccc1-c1ccccc1C(=O)O)c1ccc(OCCO)cc1 | 0.701 | -1.06 | 0.419 | 0.0421 | -0.774 | -0.148 | 0.351 | 0.229 | 3.05 | 1.16
O=C1N(CCS(=O)(=O)c2ccccc2)c2ccccc2[C@H]2OC(c3ccc(OCCCO)cc3)=N[C@@]12CCS(=O)(=O)c1ccccc1 | 1.13 | 0.208 | 0.98 | 0.589 | 0.362 | 0.385 | 0.359 | 1.29 | 0.475 | 0.96
CC(C)CN1C(=O)[C@@]2(Cc3ccccc31)c1ccccc1C(=O)N(Cc1ccccc1)[C@H]2c1ccc(CO)cc1 | -0.587 | 0.15 | -0.757 | -0.361 | -0.195 | -0.096 | -0.206 | -0.175 | -0.845 | -0.0612
C=CCC(OC(C)=O)[C@@H]1[C@@H](N(Cc2ccc(-c3cccc(C(F)(F)F)c3)o2)C(=O)c2cccc3ccccc23)c2cc(OCCCO)ccc2N1C(=O)c1ccc(-c2ccccc2)cc1 (stereo not given in full) | -0.535 | 0.182 | 0.0289 | -0.638 | 0.219 | -0.22 | -0.138 | -0.182 | -0.465 | 0.143
O=C1N(Cc2ccccc2)c2ccccc2[C@H]2OC(c3ccc(OCCCO)cc3)=N[C@@]12CCS(=O)(=O)c1ccccc1 | 1.46 | -2.22 | 0.479 | 1.76 | -0.465 | 0.0317 | 0.435 | 0.347 | 0.557 | 0.977
CC1(C)[C@@H]2CC(C(O)C3C=CC4C(=O)N(c5ccccc5)C(=O)C4N3Nc3ccccc3F)=C[C@@H]1C2 (stereo not given in full) | 1.4 | -3.15 | 0.501 | 1.18 | -0.229 | 0.164 | 0.0639 | -0.256 | 1.34 | 1.12
COc1ccc([Si](C)(C)[C@@H]2[C@@H](CC(=O)N3Cc4ccccc4C[C@H]3CO)O[C@]3(C(=O)N(Cc4cccc(N5CCCCC5=O)c4)c4ccccc43)[C@H]2C)cc1 | 1.09 | -3.47 | 0.709 | 0.836 | -0.219 | -0.0585 | 0.0557 | 0.228 | 1.11 | 1.9
COCCOC(=O)N1C(=O)[C@@]2(c3cc(C#CCNC(N)=O)ccc31)[C@H](C(N)=O)[C@H]1C(=O)O[C@H](c3ccccc3)[C@H](c3ccccc3)N1[C@@H]2c1ccc(OCCO)cc1 | 1.29 | -1.11 | 0.582 | 0.701 | 0.257 | -0.1 | -0.156 | 0.271 | 1.03 | 0.617
COCCOC(=O)N1C(=O)[C@@]2(c3cc(C#CC4(O)CCCCCC4)ccc31)[C@H](C(=O)NC[C@H](O)c1ccccc1)[C@H]1C(=O)O[C@H](c3ccccc3)[C@H](c3ccccc3)N1[C@@H]2c1ccc(OCCO)cc1 | 1.38 | -1.73 | 0.358 | 0.7 | 0.383 | -0.282 | -0.638 | 0.14 | 0.394 | 0.598
CC(=O)NCCCC[C@@H]1NC(=O)[C@H]2C[C@@H](C(=O)NCCCCCN)[C@@H](c3cccc(OCCO)c3)N2C1=O | 0.783 | 0.572 | 0.0306 | 1.27 | 1.35 | -0.0403 | -0.0119 | -0.392 | 0.718 | 1.82
Cc1ccc(S[C@]2(C(=O)NCCN3CCOCC3)CC(=O)N(C3Cc4ccccc4C3)[C@@H]2c2ccc(CO)cc2)cc1 | 1.36 | -1.56 | -1.59 | -0.482 | -0.399 | -0.0425 | -0.181 | 0.775 | 0.143 | 0.0451
C=CC[C@]1(C(=O)N(C)C)N=C(c2ccc(OCCCO)cc2)O[C@H]1c1ccccc1 | 1.46 | -2 | -0.309 | 1.57 | 0.19 | 0.224 | 0.33 | 1.15 | 0.765 | 1.25

— PubChem BioAssay
